What all share (test): NCI-60 one-dose screen, 48 h (100 = growth as untreated, 0 = no growth, -100 = all killed)
Experiment [1] concerns SK-MEL-2 melanoma. To be noted: 10 µM unless noted.
For experiment [2], the system named is EKVX NSCLC. To be noted: 10 µM unless noted.
For experiment [3], the system named is SN12C renal. To be noted: 10 µM unless noted.
Experiment [4] deals with UO-31 renal. The conditions noted are these: 10 µM unless noted.
In experiment [5] the test system is TK-10 renal. The conditions noted are these: 10 µM unless noted.
Experiment [6] deals with ACHN renal. To be noted: 10 µM unless noted.
Experiment [7] relates to CAKI-1 renal. To be noted: 10 µM unless noted.
In experiment [8] the test system is A498 renal. To be noted: 10 µM unless noted.
Experiment [9] concerns CCRF-CEM leukemia. To be noted: 10 µM unless noted.
Experiment [10] has as its system MOLT-4 leukemia. The conditions noted are these: 10 µM unless noted.
For experiment [11], the system named is SR leukemia. To be noted: 10 µM unless noted.
Experiment [12] deals with RPMI-8226 leukemia. The conditions noted are these: 10 µM unless noted.
The subject of experiment [13] is OVCAR-8 ovarian. To be noted: 10 µM unless noted.
The subject of experiment [14] is OVCAR-5 ovarian. The conditions noted are these: 10 µM unless noted.
The test system of experiment [15] is SK-OV-3 ovarian. To be noted: 10 µM unless noted.
For experiment [16], the system named is IGROV1 ovarian. The conditions noted are these: 10 µM unless noted.
The test system of experiment [17] is OVCAR-3 ovarian. To be noted: 10 µM unless noted.
Experiment [18] deals with HS 578T breast. To be noted: 10 µM unless noted.
Experiment [19] concerns NCI/ADR-RES ovarian. To be noted: 10 µM unless noted.
The subject of experiment [20] is OVCAR-4 ovarian. To be noted: 10 µM.

The panel holds about 83,000 compounds, 20% with a hit somewhere; the sample as a whole holds those more often.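 Cells were grown in 96-well plates and exposed to the test compound at a single concentration for 48 hours; results are reported as percent growth, with values below 10 considered active.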 Unmarked numbers belong to inactive results. The source made the active and inactive calls.

For the molecule `Cc1ccc(-n2nc3n(/c2=N\C(=O)NS(=O)(=O)c2ccc(C)cc2)CCN3C2=NCCN2)cc1`, the growth is 109% in [1]; 99.5% in experiment [2]; 97% in experiment [3]; 84.1% in experiment [4]; 101% in [5]; 94.5% in experiment [6]. Besides, the growth was 90% in [7]; 93.5% in experiment [8]; 107% in experiment [9]; 112% in [10]; 135% in experiment [11]; 106% in experiment [12]. The growth in [13] was 103%; in [14] it was 95.4%; in [15], 99.1%; in experiment [16], 104%; in experiment [17], 109%; in [18], 99.7%. Moreover, the growth in [19] is 105%.
For `CC(C)=CC/C=C(/C)[C@H]1CC[C@]2(C)[C@@H]1CC[C@@H]1[C@@]3(C)CC/C(=N/O)C(C)(C)[C@@H]3CC[C@]12C`, the growth in [1] is 59.2% [100 µM]; in experiment [2], 72.2% [100 µM]; in [3], 41% [100 µM]; in experiment [4], 58.3% [100 µM]; in experiment [5] it was 82% [100 µM]; in [6] it was 54.3% [100 µM]. In addition, the growth in experiment [7] was 57.4% [100 µM]; in [8], 88.8% [100 µM]; in experiment [9], 38.4% [100 µM]; in experiment [10] it was 27.6% [100 µM]; in experiment [11] it was 45.2% [100 µM]; in experiment [12], 52% [100 µM]. The growth in [13] is 40.8% [100 µM]; in [14] it was 80.6% [100 µM]; in [15], 68.8% [100 µM]; in [16], 76.2% [100 µM]; in [17], 52.4% [100 µM]; in [18], 64.3% [100 µM]. Moreover, in experiment [19], the growth is 63.9% [100 µM].
Consider `CCCCC(CCCCCC(CCCC)C1NC(C)Cc2cc(OC)c(OC)cc21)C1NC(C)Cc2cc(OC)c(OC)cc21` (configuration not stated), for which the growth in experiment [1] is -81.9% (active); in [2], -61.2% (active); in experiment [3], -21.3% (active); in experiment [4], -83.5% (active); in [5], -94.5% (active); in experiment [6], -100% (active). Also, the growth in [7] is -63.9% (active); in experiment [8], -12.3% (active); in [10] it was -63% (active); in experiment [11], -79.2% (active); in experiment [12] it was -48.3% (active); in [13], -74.3% (active). The growth in experiment [14] is -96.4% (active); in [20], -90.1% (active); in experiment [15] it was -87.3% (active); in [16], -34.8% (active); in experiment [17] it was -94.2% (active); in experiment [18] it was -38.6% (active). Further, the growth in [19] was -88.3% (active).
`CO[C@H]1CC[C@@]2(C)C(=CC[C@H]3[C@@H]4C[C@H](O)C[C@@]4(C)CC[C@@H]32)C1`: the growth in experiment [1] was 67.2%; in [2], 76.4%; in [3], 64.8%; in [4], 66.1%; in [5], 58.9%; in experiment [6], 69.6%. For the same molecule, the growth in [7] is 42.8%; in [8], 55.8%; in [9] it was 19.3%; in experiment [10], 33.5%; in [11], 14.1%; in experiment [12], 54.5%. For the same molecule, the growth in experiment [13] is 82.5%; in experiment [14] it was 102%; in experiment [15] it was 39.1%; in experiment [16] it was 53.8%; in [17], 28.7%; in experiment [18], 60.8%. Besides, the growth in experiment [19] was 39.1%.
For the molecule `COc1ncc(-c2ccc3nccc(C#CCCCCC(=O)O)c3c2)cc1NS(=O)(=O)c1ccc(F)cc1F`, the growth in [1] was 31.3%; in experiment [2], 22%; in experiment [3] it was 40.8%; in [4], 12.5%; in experiment [5] it was 3.96% (active); in experiment [6], 32%. For the same molecule, the growth was 14.1% in experiment [7]; -34.5% (active) in experiment [8]; 24.4% in experiment [9]; 29% in experiment [10]; 63.8% in [11]; 47.4% in experiment [12]. Moreover, the growth in experiment [13] was 35.4%; in [14] it was 22.7%; in experiment [16] it was -13% (active); in [17], 19.8%; in experiment [18] it was -10.2% (active); in experiment [19] it was 56%.
As for `C=C(C)[C@@H]1CC[C@]2(C(=O)NCCNCCNCCN)CC[C@]3(C)[C@H](CC[C@@H]4[C@@]5(C)CCC(=O)C(C)(C)[C@@H]5CC[C@]43C)[C@@H]12`, the growth in [1] is 56.4% [100 µM]; in [2] it was 11.4% [100 µM]; in [3] it was -88.5% [100 µM] (active); in [4] it was -96.4% [100 µM] (active); in [5], -77.7% [100 µM] (active); in [6] it was -83.3% [100 µM] (active). In addition, the growth in experiment [7] is -8.79% [100 µM] (active); in experiment [8], 80.8% [100 µM]; in [9] it was -11.3% [100 µM] (active); in experiment [10], -16.3% [100 µM] (active); in experiment [11], 4.96% [100 µM] (active); in [12] it was -30.7% [100 µM] (active). The growth was -75% [100 µM] (active) in experiment [13]; -44.1% [100 µM] (active) in [14]; 70.5% [100 µM] in [15]; -84.8% [100 µM] (active) in experiment [16]; -72.5% [100 µM] (active) in experiment [17]; 47.8% [100 µM] in [18]. For the same molecule, the growth in experiment [19] was -73.3% [100 µM] (active).
In the case of `Cc1ccc(NC(=S)/N=c2/n(-c3ccccc3)nc3n2CCN3C2=NCCN2)cc1`, the growth is 109% in [1]; 113% in experiment [2]; 100% in experiment [3]; 92.4% in [4]; 97.5% in experiment [5]; 106% in experiment [6]. In addition, the growth in experiment [7] was 86%; in experiment [8], 81.2%; in experiment [9], 102%; in experiment [10], 98.8%; in experiment [11] it was 112%; in experiment [12] it was 104%. Moreover, the growth is 105% in experiment [13]; 98.2% in experiment [14]; 114% in experiment [15]; 120% in [16]; 129% in experiment [17]; 111% in experiment [18]. Moreover, the growth in [19] was 112%.

For the origin of these results see PubChem BioAssay (NCI).
